# Source: PubChem BioAssay (EPA / NIEHS)
# The source made the active and inactive calls. Rule for the calls: active = hit-call score of the fitted dose curve at least 0.9, where 1 is the maximum; inactive = score below 0.9.
# What was measured:
# [1] = system: SRY-box transcription factor 17 (SOX17) Protein Expression, Deisenroth Lab, SOX17 (gene 64321); assay: CCTE_Deisenroth_DEVTOX-GLR_legacy_Sox17: (Legacy) CCTE's DevTox GLR-Endo Assay Evaluation of SRY-box transcription factor 17 (SOX17) Protein Expression, Deisenroth Lab (AID 2284341); conditions: actives raise or lower the signal
# In short: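 Percent SOX17-positive cells, scored by high-content imaging as mean intensity exceeding pluripotent-control median by 5x BMAD, divided by cell count. Human RUES2-GLR endoderm differentiation, 48 h, two exposures 24 h apart, 1 nM–200 uM; DMSO-referenced bidirectional fitting.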
# [2] = system: SRY-box transcription factor 2 (SOX2) Protein Expression, Deisenroth Lab, SOX2 (gene 6657); assay: CCTE_Deisenroth_DEVTOX-GLR_legacy_Sox2: (Legacy) CCTE's DevTox GLR-Endo Assay Evaluation of SRY-box transcription factor 2 (SOX2) Protein Expression, Deisenroth Lab (AID 2284346)
# Description: CCTE_Deisenroth_DEVTOX-GLR_legacy assay is a cell-based, multiplex-readout assay that uses RUES2-GLR, a human pluripotent cell line, with measurements taken at 48 hours after chemical dosing in a 384-well microplateCCTE_Deisenroth_DEVTOX-GLR_legacy_Sox2 is one of 4 assay components calculated from the CCTE_Deisenroth_DEVTOX-GLR_legacy assay that measures an increase in the percentage of cells in an ectodermal or pluripotent state. It is designed to make measurements of inducible reporter a form of fluorescent protein induction as detected with optical fluorescence microscopy. Percentage Sox2+ cells are determined by calculating the number of Sox2+ cells divided by cell count. […] The assay endpoint was analyzed with bidirectional fitting with the 0.2% DMSO control median percent Sox2 in the CCTE_Deisenroth_DEVTOX-GLR_Endo assay subtracted.Data from the assay component CCTE_Deisenroth_DEVTOX-GLR_legacy_Sox2 was analyzed into 1 assay endpoint. This assay endpoint, CCTE_Deisenroth_DEVTOX-GLR_legacy_Sox2, was analyzed in the positive analysis fitting direction relative to DMSO as the negative control and baseline activity. […] Furthermore, this assay endpoint can be referred to as a secondary readout, because this assay has produced multiple assay endpoints where this one serves as a measure of pluripotency or ectoderm differentiation. […]
# [3] = Tanguay_ZF_120hpf_MO24: Oregon State University Tanguay Lab 24 Hour Post-fertilization zebrafish Assay for Mortality (AID 2284389)
# In short: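 Dechorionated wild-type zebrafish embryos, 1 per well, statically exposed from 6 hpf at 28C, 0.64% DMSO final. Mortality scored as binary present/absent at 24 hpf by brightfield microscopy, relative to DMSO.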
# [4] = Tanguay_ZF_120hpf_DP24: Oregon State University Tanguay Lab 24 Hour Post-fertilization zebrafish Assay for Delayed Development (AID 2284390)
# In short: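 Dechorionated 5D wild-type zebrafish embryos exposed statically from 6 hpf, one per well, 0.64% DMSO final, 28 C, sealed and dark. Developmental progression scored at 24 hpf by brightfield as binary present/absent; dead embryos excluded.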
# [5] = Tanguay_ZF_120hpf_CRAN: Oregon State University Tanguay Lab 120 Hour Post-fertilization zebrafish Assay for Craniofacial Malformation (AID 2284397)
# In short: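 Dechorionated Tropical 5D wild-type zebrafish embryos, one per well, were statically exposed from 6 to 120 hpf at 28C in 0.64% DMSO, with 5uM trimethyltin chloride as positive control. Craniofacial malformation was scored present/absent by brightfield microscopy, relative to DMSO.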
smiles,measurement,setting,value
CC1(C)[C@@H]2CC[C@@]1(C)C(=O)C2,outcome,[1],inactive
same,outcome,[2],inactive
C[N+](C)(C)CCCNS(=O)(=O)C(F)(F)C(F)(F)C(F)(F)C(F)(F)C(F)(F)C(F)(F)C(F)(F)C(F)(F)F,outcome,[3],inactive
same,AC50,[4],89.2 µM (active)
same,AC50,[5],70.4 µM (active)
O=C(O)C(F)(F)C(F)(F)C(F)(F)C(F)(F)C(=O)O,outcome,[3],inactive
same,outcome,[4],inactive
same,outcome,[5],inactive
